We go through 34 compounds from PubChem BioAssay (NCATS).

Inconclusive results are not listed. Entries that show only a call come without a potency. Active and inactive are the calls of the source. Calls follow the shape of the dose curve; as a rule, active = well fitted curve in the direction sought with a large enough effect; inconclusive = small, poorly fitted or top-dose-only effect, or another doubt; inactive = no such curve, though single readings can be large; an effect the other way counts as inactive or inconclusive.

Test [1] is described as follows: qHTS to identify inhibitors of the type 1 interferon - major histocompatibility complex class I in skeletal muscle: primary screen against the NCATS Pharmaceutical Collection (AID 1347407). Also: potency is read from the fitted curve at half-maximal effect. The essentials: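 Luminescence from HiBiT-tagged endogenous HLA-B*08:01 served as the read-out of IFN-beta-induced MHC class I in CRISPR-engineered C25cl48 myoblasts. Cells received 4 ng/ml IFN-beta plus compound (high final 46 uM, […]) for 24 h.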

The target in test [2] is Protein phosphatase 1D (Homo sapiens) (UniProt O15297). The test is described as follows: RapidFire Mass Spectrometry qHTS Assay for Modulators of WT P53-Induced Phosphatase 1 (WIP1) (AID 1347424).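 Also: amount of dephosphorylated VEPPL-S-QETFS peptide product formed by WIP1.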 Also: potency is read from the fitted curve at half-maximal effect. As to activity change, negative = inhibition: series mostly up to about 63 µM. The method, boiled down:
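10 nM WIP1 preincubated with compounds 1 hr at room temperature in pH 7.5 Tris buffer with 30 mM MgCl2, 1 mM TCEP; 2 uM VEPPL-pS-QETFS phosphopeptide for 5 min, formic acid quench; dephosphorylated product quantified by RapidFire MS against labelled standard.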

Test [3] is described as follows: Primary qHTS for inhibitors of La Crosse Virus (LACV) - induced cell death in SH-SY5Y cells (AID 1508616).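 Also: top concentration of the series differs between compounds; higher means more rescue of cells from virus-induced death.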 The method, boiled down:
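Luminescent ATP readout (ATPLite 1step, 5 min room temperature) measured rescue from LACV-induced death after 6 days of infection at 0.01 MOI; normalized to infected DMSO wells and uninfected DMSO wells.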

The target in test [4] is Calcium and integrin-binding protein 1 (Homo sapiens) (UniProt Q99828). Nature of the test: Confirmatory qHTS for Identification of Calcium Integrin Binding Protein 1 (CIB1) Competitor (AID 1508617). Also: potency is read from the fitted curve at half-maximal effect; nearly all actives have a fitted effect of over 65% in size. The essentials:
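Fluorescence polarization competition: CIB1-GST (1 uM final) in 5 mM HEPES pH 7.4, 125 mM NaCl, 5 mM CaCl2, 0.01% Tween20 preincubated 15 min RT with compound (up to 114 uM), then FITC-alphaIIb peptide (100 nM) added, 15 min RT.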

Test [5] has as its target Protein phosphatase 1D (Homo sapiens) (UniProt O15297). Nature of the test: Rhodamine-PBP qHTS Assay for Modulators of WT P53-Induced Phosphatase 1 (WIP1) (AID 1347425). The essentials:
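Read-out: Rhodamine-PBP fluorescence (ex 525/em 598 nm) for released Pi, read each minute for 11 min after adding 10 uM VEPPL-pS-QETFS; signal taken as f1 minus pre-substrate f0. Enzyme 5 nM WIP1 with 1 hr room-temperature compound preincubation.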

Test [6] can be described thus: qHTS for inhibitors of adenylyl cyclases using a fission yeast platform: a pilot screen against the NCATS LOPAC library (AID 1347410). The essentials: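 Fission yeast qHTS: CHP2027 cells (AC9-GNAS-PDE4D2, fbp1-GFP), 5x10^6 cells/mL working density, EMM + His/Lys/Ura; LOPAC at up to 57 µM final; 18 h dark, 30C; GFP by laser cytometry. DPI positive control, DMSO vehicle.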

Test [7] can be described thus: qHTS to identify inhibitors of the type 1 interferon - major histocompatibility complex class I in skeletal muscle: primary screen against the NCATS Mechanism Interrogation Plate v5.0 (MIPE) Libary (AID 1347411). Also: nearly all actives have a fitted effect of over 65% in size. The essentials: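 Immortalized human C25cl48 myoblasts with HiBit knocked into endogenous HLA-B*08:01 were stimulated with 4.0 ng/ml IFN-beta and exposed to compounds (11-point 1:3 titration, top 46 uM final) for 24 hrs at 37 C; HiBiT lytic luminescence measured.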

A short description of test [8]: Validation qHTS assay for inhibitors of Activation Induced Cytidine Deaminase (AID): UDG Counterscreen signal (AID 1347427). The method, boiled down:
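Counterscreen read of UDG activity (2 U/mL, 4/3x) in the FRET deamination format with AID (1 uM, 4/3x), DJC20/DJC23 substrates (250 nM, 4x), 4 h at room temperature. NaOH stop, fluorescence at 560 ex/665 em.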

Test [9] deals with Single-stranded DNA cytosine deaminase (Homo sapiens) (UniProt Q9GZX7). Nature of the test: Validation qHTS assay for inhibitors of Activation Induced Cytidine Deaminase (AID): AID signal (AID 1347429). The essentials: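 AID and UDG were combined and compounds added at final up to 114 uM, then DJC20/DJC23 FRET substrate was added for 4 hr at room temperature. NaOH was then added for 30 min before fluorescence was read at 540/590 nm.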
Chain of Single-stranded DNA cytosine deaminase (Homo sapiens) (Q9GZX7 whole entry, looked up): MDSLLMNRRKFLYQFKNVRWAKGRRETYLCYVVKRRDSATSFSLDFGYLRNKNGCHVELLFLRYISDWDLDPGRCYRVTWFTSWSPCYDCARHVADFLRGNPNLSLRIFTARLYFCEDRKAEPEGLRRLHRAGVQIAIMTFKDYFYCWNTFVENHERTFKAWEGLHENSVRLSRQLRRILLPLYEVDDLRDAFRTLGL

Chain of Protein phosphatase 1D (Homo sapiens) (O15297 whole entry, looked up): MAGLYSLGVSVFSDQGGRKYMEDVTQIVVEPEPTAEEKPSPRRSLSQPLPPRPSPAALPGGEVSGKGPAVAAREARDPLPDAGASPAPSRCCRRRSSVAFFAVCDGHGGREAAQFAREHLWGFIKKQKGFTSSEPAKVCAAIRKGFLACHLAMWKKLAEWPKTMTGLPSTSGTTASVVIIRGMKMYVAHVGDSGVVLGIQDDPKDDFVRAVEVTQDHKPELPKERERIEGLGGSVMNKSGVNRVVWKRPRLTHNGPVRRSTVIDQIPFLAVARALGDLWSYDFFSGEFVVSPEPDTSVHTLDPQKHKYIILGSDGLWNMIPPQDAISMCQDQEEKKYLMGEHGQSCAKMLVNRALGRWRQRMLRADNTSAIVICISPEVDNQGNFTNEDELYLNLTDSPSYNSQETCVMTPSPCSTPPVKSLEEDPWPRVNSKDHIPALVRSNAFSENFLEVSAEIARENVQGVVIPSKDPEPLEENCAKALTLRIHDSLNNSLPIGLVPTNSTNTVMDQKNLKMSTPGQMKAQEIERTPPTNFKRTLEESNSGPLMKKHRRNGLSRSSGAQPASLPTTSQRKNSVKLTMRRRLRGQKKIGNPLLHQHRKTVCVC
Chain of Calcium and integrin-binding protein 1 (Homo sapiens) (Q99828 whole entry, looked up): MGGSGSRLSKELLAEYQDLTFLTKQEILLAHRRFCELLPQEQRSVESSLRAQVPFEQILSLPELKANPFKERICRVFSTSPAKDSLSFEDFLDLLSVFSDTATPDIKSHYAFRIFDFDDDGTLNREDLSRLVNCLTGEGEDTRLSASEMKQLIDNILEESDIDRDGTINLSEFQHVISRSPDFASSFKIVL

For `COc1ccc([C@@H]2Sc3ccccc3NC(=O)[C@@H]2O)cc1`, the Potency entry in test [1] and in [2] was “inactive” in each case. In test [3], the call was inactive.
With `CCC(=O)O[C@]1(C(=O)COC)[C@@H](C)C[C@H]2[C@@H]3CCC4=CC(=O)C=C[C@]4(C)C3(F)[C@@H](O)C[C@@]21C` (stereo partly drawn), the Potency result in [1] and in test [2] was “inactive” each time. The outcome in test [3] was inactive.
Regarding `CC(=O)c1cc2ccccc2s1`, the Potency result in [1] and in test [2] was “inactive” throughout. In addition, the result in test [3] was inactive.
For the compound `CCCC(=O)c1cc(O)c(O)cc1O`, the Potency entry in test [1] is “inactive”. Further, the Potency in test [2] and in test [4] was 35.5 µM (active) throughout. In test [3], the compound was classed as inactive.
Turning to `CCCCCCCCCCCCCCCC[N+](C)(C)Cc1ccccc1`, the Potency in [1] was 23.6 µM (active). The call in test [5] and in test [3] was inactive.
Consider `CCS(=O)(=O)c1ccc(OC)c(C(=O)OC)c1`, for which, in test [1], the Potency entry was “inactive”. The result in test [5] was inactive.
`NCC[C@H](O)C(=O)N[C@@H]1C[C@H](N)[C@@H](O[C@H]2O[C@H](CN)[C@@H](O)[C@H](O)[C@@H]2O)[C@H](O)[C@@H]1O[C@H]1O[C@H](CO)[C@@H](O)[C@H](N)[C@@H]1O`: the values for the activity change, negative = inhibition in test [1] and in [5] were -1.93% [at 0.727 µM] (inactive) and 3.01% [at 0.575 µM] (inactive), respectively. For the same compound, the activity change in test [3] was 4.33% [at 0.0343 µM] (inactive).
As to `CN1C(CSCC(F)(F)F)Nc2cc(Cl)c(S(N)(=O)=O)cc2S1(=O)=O` (stereo not drawn), the Potency result in test [1] was “inactive”. Moreover, the outcome in test [5] and in [3] was inactive.
As to `CC(COc1ccccc1)NN` (stereo not drawn), the Potency result in test [1] was “inactive”. Also, the outcome in [5] and in [3] was inactive.
As for `COc1cc(S(N)(=O)=O)cc(C(=O)O)c1OC`, in [1], the Potency entry was “inactive”. The result in [5] and in [3] was inactive.
In the case of `CCOc1ccc(NS(=O)(=O)c2ccc(N)cc2)nn1`, in [1], the Potency result was “inactive”. Also, the compound was classed as inactive in [5] and in test [3].
For the compound `Oc1ccc(CCNCCCCCCNCCc2ccccc2)cc1O`, the Potency result in [1] is “inactive”. For the same compound, the compound was called inactive in [5].
On to `CO/N=C(/C(=O)N[C@@H]1C(=O)N2C(C(=O)O)=C(Cn3nnc(C)n3)CS[C@H]12)c1csc(N)n1`, for which the Potency result in test [1] is “inactive”. The compound was classed as inactive in test [5] and in test [3].
With `CCC(C(=O)OCCN1CCOC(c2ccccc2)C1C)c1ccccc1` (stereo not drawn), in [1], the Potency entry is “inactive”. The result in [5] and in [3] was inactive.
`NS(=O)(=O)c1cc2c(cc1Cl)CN(C1CCCCC1)C2=O`: the Potency result in test [1] is “inactive”. Moreover, the compound was classed as inactive in [5] and in test [3].
Turning to `O=C(O)CCCC[P+](c1ccccc1)(c1ccccc1)c1ccccc1`, in test [1], the Potency result was “inactive”. The result in [5] and in [3] was inactive.
As to `COc1ccc(OC(=O)N(CC(=O)O)Cc2ccc(OCCc3nc(-c4ccccc4)oc3C)cc2)cc1`, in test [1], the Potency entry was “inactive”. In [3], the outcome was inactive.
Regarding `COc1ccc(CCC(C)=O)cc1`, the Potency result in test [1] is “inactive”. In addition, the result in [5] and in test [3] was inactive.
As for `C=CCNc1nc(NCC=C)nc(N2CCN(C(c3ccc(F)cc3)c3ccc(F)cc3)CC2)n1`, in test [1], the Potency entry was “inactive”. Further, in test [3], the compound was classed as inactive.
For `O=C1NC(=O)/C(=C/c2ccc3c(c2)OC(F)(F)O3)S1`, the result in [6], in [8], in test [9] and in [3] was inactive. Also, in [7], the Potency entry was “inactive”.
On to `CC(=O)Oc1ccc(C2(c3ccc(OC(C)=O)cc3)Oc3ccccc3NC2=O)cc1`, for which the Potency result in test [2] is “inactive”.
As to `CCc1cccc2c(CCO)c[nH]c12`, the Potency entry in test [1] was “inactive”. In addition, the call in [5] and in test [3] was inactive.
For the compound `O=c1[nH]sc2cc(Cl)ccc12`, the Potency result in [2] is “inactive”. Also, the compound was called inactive in test [5].
With `CCCCC(CC)CNC(=O)CC(C)OC(=O)CCC(=O)O` (stereo not drawn), the Potency result in [1] was “inactive”. Further, the compound was called inactive in [5] and in test [3].
On to `Cc1cc(O)c2c(O)c3c(O)cccc3cc2c1`, for which, in test [1], the Potency result was “inactive”. Besides, the call in test [3] was inactive.
Consider `CCCCCCCC(=O)[O-].CCCCCCCC(=O)[O-].[Zn+2]`, for which the Potency entry in test [1] is “inactive”. For the same compound, the compound was classed as inactive in [3].
In the case of `CCCCCC(=O)O[C@]1(C(C)=O)CC[C@H]2[C@@H]3CCC4=CC(=O)CC[C@]4(C)[C@H]3CC[C@@]21C`, the Potency result in test [1] is “inactive”. For the same compound, the outcome in test [5] and in [3] was inactive.
Consider `CSc1ccc(/C=C2/C(C)=C(CC(=O)O)c3cc(F)ccc32)cc1`, for which the Potency entry in test [1] was “inactive”. Further, the outcome in test [3] was inactive.
For `O=C(O)[C@@H](O)[C@H](O)[C@H](O)[C@@H](O)C(=O)O`, the Potency result in test [1] was “inactive”. The outcome in test [5] and in test [3] was inactive.
Regarding `O=[N+]([O-])c1ccc(-c2nc(-c3ccc(F)cc3)c(-c3ccncc3)[nH]2)cc1`, the compound was called inactive in test [6], in test [8], in test [9] and in test [3].
Consider `CCC1=C[C@@H]2CN(C1)Cc1c([nH]c3ccccc13)[C@@](C(=O)OC)(c1cc3c(cc1OC)N(C)[C@H]1[C@@](O)(C(=O)OC)[C@H](OC(C)=O)[C@]4(CC)C=CCN5CC[C@]31[C@@H]54)C2`, for which the Potency result in test [7] and in test [2] was “inactive” in each case. Also, in test [3], the outcome was inactive.
In the case of `C[C@@H](O[C@H]1OCCN(Cc2n[nH]c(=O)[nH]2)[C@H]1c1ccc(F)cc1)c1cc(C(F)(F)F)cc(C(F)(F)F)c1`, in test [1], the Potency entry is “inactive”. Moreover, the outcome in test [3] was inactive.
For `OCCOCCN1CCN(C(c2ccccc2)c2ccc(Cl)cc2)CC1` (stereo not drawn), in [1], the Potency entry is “inactive”. Further, the compound was called inactive in test [3].
Take `CC1CN(c2cc3c(cc2F)c(=O)c(C(=O)O)cn3-c2ccc(F)cc2F)CCN1` (stereo not drawn): the activity change, negative = inhibition in test [2] was -2.72% [at 6.17 µM] (inactive); in test [5], 0.0772% [at 4.81 µM] (inactive).
